From ChEMBL document CHEMBL3988442, “University of Dundee, Small-Polar-MMV Screening Library” (2021)

target: AMP-activated protein kinase, AMPK (Homo sapiens) (UniProt P54646+O43741+P54619+Q9UGJ0+Q9Y478+Q13131+Q9UGI9); experiment: AMP-dependent Kinase enzyme assay. An in vitro enzyme assay that detects ADP turnover that is directly proportional to AMPK activity. This uses naive AMPK that is activated during the assay with MK-8722; type: functional; design: scale not given: direction of the effect not stated beside the values; conditions: 30 µM

Structure (SMILES) | Percent Effect [%]
O=C(c1ccnc(-n2cnnc2)c1)N1CCCC2(CCNC2)C1 (stereo not given) | -3.71
Cn1cc(C2=CCN(CCCC(=O)Nc3ccc(C#N)cc3)CC2)cn1 | 7.78
NC1(c2nc(C(F)(F)F)cc(=O)[nH]2)CCCC1 | -4.13
CC(C)NC(=O)[C@H]1CN(Cc2ccccc2)C[C@@H]1C(=O)c1ccccc1 | 7.87
CS(=O)(=O)N1C[C@H]2CC[C@@H]1CN(Cc1ccncc1)C2 | 11.6
CC(C)[C@@H]1CN(C(=O)C2(c3ccccc3)CCN(C)CC2)C[C@H]1N(C)C | -5.45
O=C(c1cc2ccccc2[nH]c1=O)N1CCC2(CCCNC2)C1 (stereo not given) | 16.8
Cc1[nH]c(=O)[nH]c(=O)c1CC(=O)N1CCCN(CC2CC2)C(C(C)C)C1 (stereo not given) | 3.13
COc1ncnc(N)c1CNCCc1ccccc1 | -4.78
CCc1cccnc1NCc1cnc(N2CCOCC2)nc1 | 22.9
COc1ccc(NC(=O)CCN2CC=C(c3cnn(C)c3)CC2)c(C)c1 | 6.63
CC(C)(C)c1cc(=O)[nH]c(C2(N)CCCC2)n1 | 3.52
CS(=O)(=O)c1ccc(CC(=O)N2CCN3CCNC(=O)C3C2)cc1 (stereo not given) | -2.22
Cc1ccc(NC(=O)CNC(C)Cc2ccsc2)cc1F (stereo not given) | -6.2
CCc1ccc(OCC(=O)N2CCN(CC)CC2)cc1 | -0.678
CC(=O)Nc1cccc(-c2ccccc2CCN)c1 | 4.86
Cc1nc(CC(=O)N2CCCC(N(C)Cc3ccccc3)C2)cs1 (stereo not given) | 6.8
CCCc1nc(C(=O)N[C@H]2COC[C@@H]2N2CCN(C)CC2)cs1 | -1.36
CSc1ccccc1C(=O)C1CCCN(Cc2ccccn2)C1 (stereo not given) | 18.7
COc1ccc(F)cc1C(=O)C1CCCN(Cc2ccc(C)s2)C1 (stereo not given) | 6.05

Structure (SMILES) | Percent Effect [%]
CCN1CCN(C(=O)COc2ccc(CN(C)S(C)(=O)=O)cc2)CC1 | -0.955
O=C(N[C@H]1CN2CCC1CC2)c1cc(Cn2cnc3ccccc32)[nH]n1 | -6.79
CC(Cc1cccc(F)c1)NCc1cnc(N2CCN(C)CC2)nc1 (stereo not given) | 8.49
Cc1cc(Cl)ccc1C(=O)C1CCCN(Cc2cnc(N(C)C)s2)C1 (stereo not given) | 3.99
c1cnc(N2C[C@@H]3CC[C@H](C2)N(Cc2ccsc2)C3)nc1 | 8.4
Cc1ccc2c(CC(=O)N(C)CCN(C)C)c(C)[nH]c2c1C | -8.21
Cc1nc(N)nc(C)c1CC(=O)N1CCCN(CC2CC2)C(C(C)C)C1 (stereo not given) | -4.33
CCc1cccc(NC(=O)CCN2CC=C(c3cnn(C)c3)CC2)c1 | 11.6
CCc1cccc2c(CC(=O)N(C)CCN(C)C)c(C)[nH]c12 | 9.67
CCOCCC(=O)N1C[C@H]2CC[C@@H]1CN(Cc1ccncc1)C2 | 3.36
CCc1nnc(NC(=O)CCN2CC=C(c3cnn(C)c3)CC2)s1 | 7.71
Cc1nc(C)c(CC(=O)N2CCCN(CC3CC3)C(C(C)C)C2)c(=O)[nH]1 (stereo not given) | -7.23
NC1(c2nc(C(F)(F)F)cc(=O)[nH]2)CCCCC1 | -5.09
COc1ccc(F)cc1C(=O)C1CCCN(Cc2cnc(C)s2)C1 (stereo not given) | 1.8
O=C(C1CC1)N1CCc2c(ncnc2N2CCN3CCCC3C2)C1 (stereo not given) | -5.38
COC(=O)N1C[C@H]2CC[C@@H]1CN(Cc1ccncc1)C2 | 0.146
O=C(N[C@H]1COC[C@@H]1N1CCCC1)c1csc(-c2cccs2)n1 | 2.31
CC(C)c1cc(N2CCCC3(CCN(C)C3)C2)ncn1 (stereo not given) | 1.53
Cc1nn(C)c2nc(N3CCCCC3c3cccnc3)sc12 (stereo not given) | -3.14
FC(F)(F)c1nc(C2CCNCC2)no1 | 5.73
